S1P4 antagonist – S1P4 receptor antagonists, primary screen, cell-based | inhibition, % at 4.98 µM | Sphingosine 1-phosphate receptor 4 (Homo sapiens), O95977 | 220,000 compounds, 0.26% hits | S1P4-expressing cells, antagonist mode, reporter read-out | AID 1510, 2009; in the data active = inhibition above about 29%
KCC2 mod – KCC2 cotransporter modulators, thallium flux, primary screen, cell-based, HEK293 KCC2, FluoZin-2 fluorescence, MLSMR. B-score of Tl+ flux slope (higher = more flux/activation; lower = inhibition) at 10 µM. AID 1456, 2008. 190,000 compounds, 2.2% hits. KCC2 cells, thallium flux FluoZin-2 fluorescence;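 active = thallium flux slope and its plate-corrected score both differing from the plate sample mean at a set confidence after two filtering rounds, in either direction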;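 note: slope of fluorescence scaled to starting intensity during 10 to 20 s after thallium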
Target sequence (Q9H2X9 whole entry, looked up): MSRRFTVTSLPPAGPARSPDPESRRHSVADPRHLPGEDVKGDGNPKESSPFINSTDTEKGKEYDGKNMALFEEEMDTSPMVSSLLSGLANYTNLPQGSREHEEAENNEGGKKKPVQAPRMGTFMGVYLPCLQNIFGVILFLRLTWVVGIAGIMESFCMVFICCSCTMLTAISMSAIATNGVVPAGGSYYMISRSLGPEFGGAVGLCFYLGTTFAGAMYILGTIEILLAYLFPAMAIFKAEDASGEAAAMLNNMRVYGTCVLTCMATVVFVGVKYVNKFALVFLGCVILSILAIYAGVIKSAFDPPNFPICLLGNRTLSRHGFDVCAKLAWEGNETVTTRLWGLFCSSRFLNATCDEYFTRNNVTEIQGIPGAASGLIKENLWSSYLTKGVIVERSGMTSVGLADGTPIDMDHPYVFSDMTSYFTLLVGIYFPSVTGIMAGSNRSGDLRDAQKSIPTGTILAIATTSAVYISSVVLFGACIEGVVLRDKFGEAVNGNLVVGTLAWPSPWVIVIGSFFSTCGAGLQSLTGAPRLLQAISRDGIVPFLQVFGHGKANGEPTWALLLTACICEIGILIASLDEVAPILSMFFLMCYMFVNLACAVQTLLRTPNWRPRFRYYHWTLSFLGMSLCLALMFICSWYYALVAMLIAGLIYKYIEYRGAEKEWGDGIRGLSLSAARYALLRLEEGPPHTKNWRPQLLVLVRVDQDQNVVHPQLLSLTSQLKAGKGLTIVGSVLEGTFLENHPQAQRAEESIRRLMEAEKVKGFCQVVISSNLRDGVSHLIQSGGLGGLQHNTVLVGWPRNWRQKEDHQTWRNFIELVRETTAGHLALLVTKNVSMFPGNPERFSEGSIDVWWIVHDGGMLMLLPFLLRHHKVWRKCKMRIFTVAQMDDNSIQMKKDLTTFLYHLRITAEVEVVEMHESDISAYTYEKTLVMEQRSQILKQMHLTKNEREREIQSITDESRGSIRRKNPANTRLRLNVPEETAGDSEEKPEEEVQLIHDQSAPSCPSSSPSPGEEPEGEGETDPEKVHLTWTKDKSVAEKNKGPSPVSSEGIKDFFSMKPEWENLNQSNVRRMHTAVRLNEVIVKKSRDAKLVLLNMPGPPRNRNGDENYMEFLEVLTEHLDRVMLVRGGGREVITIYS
ROMK mod – ROMK potassium channel modulators, primary screen, cell-based, thallium flux, MLSMR library; AID 1918, 2009; ATP-sensitive inward rectifier potassium channel 1 (Homo sapiens), P48048; 130,000 compounds, 2% hits; Tet-inducible ROMK, thallium flux fluorescence; actives lie on both sides; B-score at 10 µM;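 active = signal ratio slope over the read window, or its plate-corrected B-score, at least 3 SD from the plate mean, either direction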;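 note: B-score of the F/F0 ratio slope over 7 to 12 s after thallium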
S1P4 ag – S1P4 receptor agonists, primary screen, cell-based | S1P4-expressing cell line, agonist reporter assay | activation, % at 4.98 µM | 220,000 compounds, 0.35% hits; in the data active = activation above about 11%
RAM network inh – inhibitors of the yeast RAM network, primary screen, dse1pr::URA3 reporter, 5-FOA selection. inhibition, % at 50 µM. AID 868, 2007. 190,000 compounds, 1.8% hits. S. cerevisiae dse1pr::URA3 reporter, 5-FOA growth OD615, 2 d; analog-sensitive cbk1-as2 kinase mutant strain;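 active = inhibition above a set limit, 3 SD over mean compound inhibition, cut at about 8.4% in these data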;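 note: inhibition rescues growth on 5-FOA so higher OD means more RAM inhibition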
S1P3 antag – S1P3 receptor antagonists, primary screen, cell-based. Sphingosine 1-phosphate receptor 3 (Homo sapiens), Q99500. CHO S1P3 NFAT-BLA reporter, FRET fluorescence, antagonist mode. inhibition, % at 4.98 µM. 170,000 compounds, 0.27% hits;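 active = inhibition above the plate cutoff, the mean inhibition of test wells on that plate plus 3 SD, cut at about 28% in these data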;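 note: cells challenged with S1P at its EC80 of 0.8 µM; blue over green emission ratio from cleaved BLA substrate after 4 h stimulation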
KCC2 sec1 – KCC2 modulators in sodium-free buffer, confirmation, cell-based, HEK293 KCC2, thallium flux, secondary assay; normalised thallium flux (F/F0 slope) at 10 µM; shares compounds with KCC2 mod; FluoZin2 fluorescence; hits give high values; 3,700 compounds, 15% hits;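 active = thallium flux slope above the same plate's solvent-only control mean plus 3 SD; inconclusive = the two replicate wells disagree; inactive = no significant difference from solvent-only control wells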
KCC2 bumet counter – thallium flux persisting under bumetanide in KCC2 cells, confirmation, counter-screen for KCC2 modulator project, cell-based, HEK293 KCC2, FluoZin2, secondary assay 3; shares compounds with KCC2 mod; HEK293-KCC2 + bumetanide/ouabain; hits give high values; normalized thallium flux at 10 µM; 3,700 compounds, 49% hits; AID 1714, 2009;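 active = thallium entry rate above the same plate's blocked-transporter control wells by more than 3 SD; inconclusive = the two repeat wells disagree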;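 note: raw slope of fluorescence over initial fluorescence between 10 and 20 s after thallium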
KCC2 secondary2 – KCC2 modulators without ouabain present, confirmation, cell-based, HEK293 KCC2, thallium flux, FluoZin2, secondary assay 2 | thallium flux FluoZin2 fluorescence; actives lie on both sides; F/F0 rise rate, 10–20 s post-thallium | 3,700 compounds, 23% hits | normalized thallium flux at 10 µM | shares compounds with KCC2 mod;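 active = thallium flux slope more than 3 SD above or below the plate's solvent-only control mean, mostly below; inconclusive = the two repeat wells disagreed; inactive = no significant shift from solvent-only controls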
HEK counter1 – thallium flux modulation in parental HEK cells, confirmation, counter-screen for KCC2 modulator project, cell-based, counterscreen 1; shares compounds with KCC2 mod; 3,700 compounds, 46% hits; thallium flux rate (normalised fluorescence) at 10 µM; HEK293 parental cells, thallium flux FluoZin2, ouabain; baseline-ratio fluorescence slope, 10–20 s after thallium;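 active = thallium flux rate significantly above the same plate's solvent-only control wells, beyond their mean plus 3 SD; inconclusive = the two replicate wells gave conflicting results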
KCC2 ouabain – KCC2 inhibitors and activators, ouabain retest, confirmation, HEK-KCC2 cells; shares compounds with KCC2 mod; HEK293-KCC2, thallium flux FluoZin2 fluorescence; bidirectional: low = inhibitor, high = activator; raw Tl+ flux slope (below DMSO = inhibition, above = activation) at 10 µM; 3,700 compounds, 48% hits; AID 1717, 2009;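 active = thallium flux slope beyond 3 SD from same-plate DMSO control mean in most replicates, usually higher, sometimes lower; inconclusive = repeat tests gave conflicting results; inactive = no significant difference from controls in most replicates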;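 note: slope of initial-normalized fluorescence between seconds 10 and 20 after thallium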
HEK293 Tl flux2 – native HEK Tl+ uptake effects, second counter-screen – HEK cells, counterscreen 2, counter-screen for KCC2 modulator project, confirmation | shares compounds with KCC2 mod | HEK293 parental, thallium flux FluoZin-2 fluorescence slope | thallium flux slope at 10 µM | 3,700 compounds, 33% hits | AID 1718, 2009;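 active = thallium flux slope above the same plate's solvent-control mean plus 3 SD in both duplicate wells; inconclusive = duplicate wells that disagreed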;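 note: run without ouabain in cells lacking the KCC2 cotransporter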
Large screens that a line does not name were inactive (follow-up assays come after a bar, where shown). Rows were chosen to be rich in hits. Some 5.1% of all compounds tested hit in one or more screens of this group.

COc1cccc(/C=C2\SC(N)=NC2=O)c1OS(=O)(=O)c1ccccc1	none (no result: KCC2 mod)
Cc1ccccc1OCC(=O)Nc1ccccc1N1CCC(C)CC1	none (no result: ROMK mod)
Cc1nc([N+](=O)[O-])c(C(=O)OCc2ccccc2C#N)n1C	none (no result: KCC2 mod)
COC(=O)c1ccc(C(=O)OC)c(NC(=O)COC(=O)C2CC2C)c1 (stereo unspecified)	none (no result: S1P3 antag)
O=C(CSc1nc(-c2ccccc2)cs1)Nc1nccs1	none (no result: KCC2 mod)
CCn1c(=O)c(C(=O)NC(C)C)c(O)c2ccccc21	none (no result: S1P3 antag)
COc1nc(Nc2ccc([N+](=O)[O-])cc2)nc(NC(C)C)n1	none
CCCCCCCn1ccc(=N)cc1	none (no result: KCC2 mod, ROMK mod, S1P3 antag)
CN(C)S(=O)(=O)N(CC(=O)N1CCC(Cc2ccccc2)CC1)c1ccccc1	none
COc1ccc(S(=O)(=O)N(C)c2ccc(C(=O)N3CCCCC3)cc2)cc1OC	none (no result: ROMK mod, RAM network inh)
O=C(COC(=O)c1ccc(CNS(=O)(=O)c2ccc(F)c(Cl)c2)cc1)NC1CCCCCCC1	none (no result: ROMK mod)
CCn1nnnc1SCC(=O)NC1Cc2ccccc2C1	none (no result: RAM network inh)
Brc1ccc(CSc2nnc(-c3cnccn3)n2Cc2ccco2)cc1	KCC2 mod -4.3 | KCC2 sec1 inactive | KCC2 bumet counter inactive | KCC2 secondary2 inactive | HEK counter1 0.005 | KCC2 ouabain 0.013 | HEK293 Tl flux2 inactive
COc1ccc(-c2csc(NC(=S)NC(=O)c3ccco3)n2)cc1	none (no result: KCC2 mod) | KCC2 sec1 inactive | KCC2 bumet counter 0.016 | KCC2 secondary2 0.043 | HEK counter1 0.024 | KCC2 ouabain 0.028 | HEK293 Tl flux2 0.023
COCc1nnc(NC(=O)CSc2ccc(C)cc2)s1	none (no result: ROMK mod)
Cc1ccn2c(c1)nc(=S)n2C(=O)c1ccco1	none
Cc1ccc(/C=C2\S/C(=N/S(=O)(=O)c3cccs3)NC2=O)cc1	KCC2 mod 5.66 (no result: ROMK mod, RAM network inh) | KCC2 sec1 inactive | KCC2 bumet counter 0.0158 | KCC2 secondary2 inactive | HEK counter1 0.014 | KCC2 ouabain inconclusive | HEK293 Tl flux2 0.0164
CCOC(=O)CSc1nc2cc(S(=O)(=O)Nc3ccccc3OC)ccc2o1	none (no result: S1P3 antag)
O=C(CCCSc1nc2sc3c(c2c(=O)[nH]1)CCC3)NCCO	KCC2 mod -4.2 (no result: ROMK mod) | KCC2 sec1 inactive | KCC2 bumet counter inactive | KCC2 secondary2 inactive | HEK counter1 inactive | KCC2 ouabain inactive | HEK293 Tl flux2 inactive
CCN(CC)c1ccc2c(C)c(-c3ccc(N)cc3)c(=O)oc2c1	KCC2 mod -5.1 (no result: S1P3 antag) | KCC2 sec1 inactive | KCC2 bumet counter 0.011 | KCC2 secondary2 inconclusive | HEK counter1 inactive | KCC2 ouabain 0.016 | HEK293 Tl flux2 inactive
COc1ccc(/C=C/C(=O)NC(=S)NNC(=O)c2cccs2)cc1	KCC2 mod 12 | KCC2 sec1 inactive | KCC2 bumet counter 0.023 | KCC2 secondary2 inactive | HEK counter1 0.022 | KCC2 ouabain 0.037 | HEK293 Tl flux2 0.021
O=C(CSc1nnc(-c2cnccn2)n1Cc1ccco1)c1ccc2ccccc2c1	none (no result: KCC2 mod) | KCC2 sec1 inactive | KCC2 bumet counter inactive | KCC2 secondary2 inconclusive | HEK counter1 inconclusive | KCC2 ouabain 0.013 | HEK293 Tl flux2 inactive
O=C(Cn1nc(-c2ccccc2)ccc1=O)NCc1ccc2c(c1)OCO2	KCC2 mod -3.3 | KCC2 sec1 inactive | KCC2 bumet counter inconclusive | KCC2 secondary2 0.025 | HEK counter1 inactive | KCC2 ouabain inconclusive | HEK293 Tl flux2 inactive
COc1ccc(OCC(=O)NNC(=O)c2cc3ccccc3o2)cc1	KCC2 mod 5.1 | KCC2 sec1 0.013 | KCC2 bumet counter 0.017 | KCC2 secondary2 inactive | HEK counter1 inconclusive | KCC2 ouabain inconclusive | HEK293 Tl flux2 inactive
CCCCCC(=O)NN1C(=S)N(c2ccc(OC)cc2)C(=O)C1CC(=O)Nc1ccccc1 (stereo unspecified)	none (no result: ROMK mod, RAM network inh)
Nc1ccc2c(c1)ncn2CCCn1cnc2cc(N)ccc21	none (no result: KCC2 mod) | KCC2 sec1 inactive | KCC2 bumet counter inactive | KCC2 secondary2 inconclusive | HEK counter1 inactive | KCC2 ouabain inactive | HEK293 Tl flux2 inactive
c1cc2c(cc1-c1csc(NNC3=NCCCCC3)n1)OCCO2	KCC2 mod 3.57 (no result: ROMK mod) | KCC2 sec1 inactive | KCC2 bumet counter inactive | KCC2 secondary2 inactive | HEK counter1 inactive | KCC2 ouabain inactive | HEK293 Tl flux2 inactive
NNC(=S)NCc1cccnc1	none
COc1ccc(/C=C/C(=O)NCC(c2ccc(F)cc2)N2CCOCC2)cc1OC (stereo unspecified)	none (no result: ROMK mod, RAM network inh)
O=C1/C(=C/c2cccs2)NC(=S)N1C1CC1	KCC2 mod 42.9 | KCC2 sec1 0.0163 | KCC2 bumet counter 0.0892 | KCC2 secondary2 0.0487 | HEK counter1 0.0595 | KCC2 ouabain 0.0701 | HEK293 Tl flux2 0.0331
